Assay results taken from PubChem BioAssay (EPA / NIEHS).
Active and inactive are the calls of the source. How the source made its calls: active means hit-call score of the fitted dose curve at least 0.9, where 1 is the maximum; inactive means score below 0.9.

Legend:
[1] = BSK_3C_SRB: Viability Assessment in the BioMAP Diversity Plus: 3C Assay (AID 2283023); conditions: primary human endothelial cells (HUVEC);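 further: fitted both ways against DMSO so a hit may be signal rise or drop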
In short: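 Primary human umbilical vein endothelial cells in the 3C system were read 24 h after compound dosing. Total protein was stained with 0.1% sulforhodamine B after 10% TCA fixation and read at 560 nm, with bidirectional fitting against DMSO as baseline.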

[2] = read-out: Matrix Metallopeptidase 1 (MMP1), MMP1 (gene 4312); assay: BSK_BE3C_MMP1: BioMAP Diversity Plus: BE3C Assay for Matrix Metallopeptidase 1 (MMP1) Biomarker Activity (AID 2283024); conditions: primary human bronchial epithelial cells; actives raise or lower the signal
In short: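 Human bronchial epithelial cells (BE3C system) exposed to compound for 24 h; MMP1 then quantified by ELISA. Activity was fitted in both directions relative to DMSO.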

[3] = BSK_3C_Vis: BioMAP Diversity Plus: 3C Assay for Morphology Visualization (AID 2283025); conditions: primary human endothelial cells (HUVEC);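 further: fitted both ways so gain or loss versus DMSO counts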;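 on AC50: light microscopy image of cell morphology used as background control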
In short: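 Chemicals were added to primary human umbilical vein endothelium, cells were incubated 24 h, and morphology was then visualized by light microscopy. Gain or loss of signal was fitted bidirectionally relative to DMSO.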

[4] = read-out: Pselectin, SELP (gene 6403); assay: BSK_4H_Pselectin: BioMAP Diversity Plus: 4H Assay for Pselectin Biomarker Activity (AID 2283026); conditions: primary human endothelial cells (HUVEC); actives raise or lower the signal
In short: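 ELISA read-out of P-selectin on human umbilical vein endothelium after 24 h of dosing. Values derive from bidirectional fitting relative to DMSO. Parallel SRB protein staining flagged overt cytotoxicity.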

[5] = BSK_4H_SRB: Viability Assessment in the BioMAP Diversity Plus: 4H Assay (AID 2283027); conditions: primary human endothelial cells (HUVEC);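 further: cells exposed to compound for 24 h before staining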;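 on AC50: curves fitted both ways versus DMSO so AC50 may be loss or gain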
In short: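 Absorbance at 560 nm of SRB-stained total protein served as the viability read-out in confluent primary human umbilical vein endothelium 24 h after chemical treatment. Curves were fitted bidirectionally against DMSO as negative control.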

[6] = read-out: Thrombomodulin, THBD (gene 7056); assay: BSK_3C_Thrombomodulin: BioMAP Diversity Plus: 3C Assay for Thrombomodulin Biomarker Activity (AID 2283029); conditions: primary human endothelial cells (HUVEC); actives raise or lower the signal
In short: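 Read-out is ELISA of thrombomodulin on human umbilical vein endothelium 24 h after chemical dosing. Gain or loss of signal is scored relative to DMSO. Overt cytotoxicity is checked in parallel cultures by sulforhodamine B staining.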

[7] = read-out: Vascular endothelial growth factor receptor 2 (Homo sapiens) (UniProt P35968); assay: BSK_4H_VEGFRII: BioMAP Diversity Plus: 4H Assay for Vascular endothelial growth factor receptor 2 (VEGFR2) Biomarker Activity (AID 2283031); conditions: primary human endothelial cells (HUVEC); actives raise or lower the signal
In short: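 Primary human umbilical vein endothelial cells in the BioMAP 4H system were dosed with test chemical, and 24 h later VEGFRII was measured by ELISA. Activity was fitted bidirectionally against DMSO as negative control and baseline.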

[8] = read-out: Human Leukocyte Antigen - DR isotype (HLADR), HLA-DRA (gene 3122); assay: BSK_BE3C_HLADR: BioMAP Diversity Plus: BE3C Assay for Human Leukocyte Antigen - DR isotype (HLADR) Biomarker Activity (AID 2283032); conditions: primary human bronchial epithelial cells; actives raise or lower the signal
In short: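 ELISA read-out of HLA-DR on human lung bronchial epithelial primary cells, measured 24 h post-dosing. Both increases and decreases were scored relative to DMSO vehicle.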

[9] = read-out: Vascular cell adhesion molecule 1 (VCAM1), VCAM1 (gene 7412); assay: BSK_4H_VCAM1: BioMAP Diversity Plus: 4H Assay for Vascular cell adhesion molecule 1 (VCAM1) Biomarker Activity (AID 2283033); conditions: primary human endothelial cells (HUVEC); actives raise or lower the signal
In short: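 ELISA read-out of VCAM-1 on human umbilical vein endothelium 24 hours after chemical dosing; gain or loss of signal was fitted relative to DMSO, with sulforhodamine B staining of parallel cultures flagging overt cytotoxicity.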

[10] = read-out: Interferon-gamma inducible Protein 10 (IP10), CXCL10 (gene 3627); assay: BSK_BE3C_IP10: BioMAP Diversity Plus: BE3C Assay for Interferon-gamma inducible Protein 10 (IP10) Biomarker Activity (AID 2283034); conditions: primary human bronchial epithelial cells; actives raise or lower the signal
In short: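 Chemical is dosed onto human lung bronchial epithelial primary cells, cultures are incubated 24 h, and IP-10 is then quantified by ELISA. Gain or loss of signal is fitted in both directions relative to DMSO.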

[11] = read-out: Monokine induced gamma interferon (MIG), CXCL9 (gene 4283); assay: BSK_BE3C_MIG: BioMAP Diversity Plus: BE3C Assay for Monokine induced gamma interferon (MIG) Biomarker Activity (AID 2283035); conditions: primary human bronchial epithelial cells; actives raise or lower the signal;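 further: MIG protein measured by ELISA in BE3C cultures after 24 h of dosing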
In short: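 MIG level was determined by ELISA after 24 h chemical treatment of primary human bronchial epithelial cells. Values were fitted bidirectionally with DMSO as the negative control and activity baseline.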

[12] = read-out: Transforming growth factor beta 1 (TGFb1), TGFB1 (gene 7040); assay: BSK_BE3C_TGFb1: BioMAP Diversity Plus: BE3C Assay for Transforming growth factor beta 1 (TGFb1) Biomarker Activity (AID 2283036;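 further: TGF-b1 protein level measured by ELISA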); conditions: primary human bronchial epithelial cells; actives raise or lower the signal
In short: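 Primary human lung bronchial epithelial cells; compound exposure 24 h; TGF-b1 by ELISA; bidirectional fit, DMSO baseline. Parallel SRB total-protein staining for cytotoxicity.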

[13] = read-out: Plasminogen activator inhibitor-1 (PAI1), SERPINE1 (gene 5054); assay: BSK_BE3C_PAI1: BioMAP Diversity Plus: BE3C Assay for Plasminogen activator inhibitor-1 (PAI1) Biomarker Activity (AID 2283037); conditions: primary human bronchial epithelial cells; actives raise or lower the signal
In short: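 Primary human lung bronchial epithelial cells; chemical dosing; 24 h; PAI-1 measured by ELISA; bidirectional fit referenced to DMSO as negative control.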

[14] = read-out: urokinase plasminogen activator (uPA), PLAU (gene 5328); assay: BSK_BE3C_uPA: BioMAP Diversity Plus: BE3C Assay for urokinase plasminogen activator (uPA) Biomarker Activity (AID 2283038); conditions: primary human bronchial epithelial cells; actives raise or lower the signal;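 further: uPA protein level quantified by ELISA in cell cultures; uPA read one day after compound addition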
In short: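 Human primary bronchial epithelial cells were exposed to chemical for 24 h, then uPA levels were measured by ELISA. Responses were fitted bidirectionally against DMSO as negative control and baseline. Parallel SRB staining of total protein gauged overt cytotoxicity.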

[15] = read-out: Interleukin-6 (IL6), IL6 (gene 3569); assay: BSK_CASM3C_IL6: BioMAP Diversity Plus: CASM3C Assay for Interleukin-6 (IL6) Biomarker Activity for (AID 2283040); conditions: primary human coronary artery smooth muscle cells; actives raise or lower the signal
[16] = read-out: Tissue plasminogen activator (tPA), PLAT (gene 5327); assay: BSK_BE3C_tPA: BioMAP Diversity Plus: BE3C Assay for Tissue plasminogen activator (tPA) Biomarker Activity (AID 2283041); conditions: primary human bronchial epithelial cells; actives raise or lower the signal;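 further: tPA level quantified by ELISA one day after compound addition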
In short: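 Primary human lung bronchial epithelial cultures receive test chemical; after 24 h, tPA is quantified by ELISA, and gain or loss of signal is fitted bidirectionally relative to DMSO baseline.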

[17] = read-out: Interleukin-8 (IL8), CXCL8 (gene 3576); assay: BSK_CASM3C_IL8: BioMAP Diversity Plus: CASM3C Assay for Interleukin-8 (IL8) Biomarker Activity (AID 2283042); conditions: primary human coronary artery smooth muscle cells; actives raise or lower the signal;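 further: IL-8 protein level quantified by ELISA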
[18] = read-out: Urokinase-type plasminogen activator receptor (uPAR), PLAUR (gene 5329); assay: BSK_4H_uPAR: BioMAP Diversity Plus: 4H Assay for Urokinase-type plasminogen activator receptor (uPAR) Biomarker Activity (AID 2283030); conditions: primary human endothelial cells (HUVEC); actives raise or lower the signal
In short: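 Primary human umbilical vein endothelial cells were exposed to chemical for 24 h before cell-surface uPAR was quantified by ELISA. Activity was fitted bidirectionally against the DMSO negative control baseline.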

[19] = read-out: Urokinase-type plasminogen activator receptor (uPAR), PLAUR (gene 5329); assay: BSK_BE3C_uPAR: BioMAP Diversity Plus: BE3C Assay for Urokinase-type plasminogen activator receptor (uPAR) Biomarker Activity (AID 2283039); conditions: primary human bronchial epithelial cells; actives raise or lower the signal;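 further: cells exposed to compound for one day before measurement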
In short: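 Human bronchial epithelial primary cells; chemical exposure 24 h; uPAR by ELISA; bidirectional fit vs DMSO control.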

[20] = BSK_BE3C_SRB: Viability Assessment in the BioMAP Diversity Plus: BE3C Assay (AID 2283028); conditions: primary human bronchial epithelial cells
In short: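 Human primary bronchial epithelial cells were exposed to test chemicals for 24 h. Total protein in parallel cultures was then measured by staining with 0.1% sulforhodamine B after 10% TCA fixation, with absorbance read at 560 nm. Activity was fitted bidirectionally against DMSO.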

Measured: AC50

CN(C)c1ccc(Cc2ccc(N(C)C)cc2)cc1
active: [2] 12.6 µM | [4] 32.8 µM | [8] 36.3 µM | [10] 28.8 µM
not listed: [18] | [19] | [20]
inactive: all other assays above

COc1ccc(-n2nc(C(F)F)cc2-c2ccc(S(C)=O)cc2)cc1 (stereo not given)
not listed: [18] | [19] | [20]
inactive: all other assays above

COCCOc1cc2cc(C(=O)NC3CCN(C(C)C)CC3)n(CC(=O)Nc3ccc(Cl)cn3)c2cn1
not listed: [18] | [19] | [20]
inactive: all other assays above

O=c1n(CC2CO2)c(=O)n(CC2CO2)c(=O)n1CC1CO1 (stereo not given)
active: [1] 17.5 µM | [3] 39 µM | [4] 11.8 µM | [5] 15.1 µM | [8] 34.7 µM | [9] 23.4 µM
not listed: [19] | [20]
inactive: all other assays above

O=C(O)CCN(C1(C(=O)NO)CCCC1)S(=O)(=O)c1ccc(Oc2ccc(F)cc2)cc1
not listed: [18] | [20]
inactive: all other assays above

CC(C)=CCC/C(C)=C\CO
not listed: [18] | [19] | [20]
inactive: all other assays above

CNS(=O)(=O)c1cc(C(=O)N2CCC(CCN3C4CCC3CC(n3c(C)nc5ccccc53)C4)(c3cccc(F)c3)CC2)c(Cl)cc1F (stereo not given)
active: [1] 20.6 µM | [2] 20 µM | [3] 15.2 µM | [4] 13.2 µM | [5] 11.8 µM | [15] 5.62 µM
not listed: [18] | [20]
inactive: all other assays above

CCNc1ccccc1
not listed: [18] | [19] | [20]
inactive: all other assays above

Nc1ccc(Nc2ccccc2)cc1
active: [2] 8.67 µM | [4] 3.97 µM | [9] 3.97 µM
not listed: [18] | [20]
inactive: all other assays above

O=C(O)c1cc(N=Nc2ccc(S(=O)(=O)Nc3ccccn3)cc2)ccc1O
not listed: [19] | [20]
inactive: all other assays above

CC(C)CCO
not listed: [7] | [18] | [19] | [20]
inactive: all other assays above

CCCCC(CC)COC(=O)c1ccc(C(=O)OCC(CC)CCCC)cc1 (stereo not given)
not listed: [2]
inactive: all other assays above
